Assay results reported in the supplement of paper PMC6555819.

Tested on: VDR:RXRa (NR concentration 270 nM, RXRa partner concentration 90 nM)
Experiment: PBM binding z-score (relative to random genomic background probes); higher = stronger binding; sequences stand for … in GC…GCGATTGACAGCGTAGAATGAAGG
Description: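 Protein-binding microarray (Agilent 4x180K custom design, double-stranded 60-nt probes: 5' GC cap, 34-nt variable region, 24-nt constant primer region; full probe sequence given). Purified or IVT nuclear receptor:RXRα heterodimers (3:1 NR:RXRα, mostly 270:90 nM) or homodimers were incubated for 1 h in PBS with 2% milk and no ligand, then detected with Alexa488 antibodies. Fluorescence from o1-orientation probes (~5 replicates averaged) was converted to z-scores against 500 random hg19 background probes. Variable regions are seed direct-repeat (DR0–DR5) sites, all their single-nucleotide variants and half-site ablations.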

Sequence	PBM binding z-score
CAAACTAGGGCACAGAGGTCAAAGTCCGTGCGTA	6.64
AATGCAGGGTCATCGTAGGCCAGAGTACGCACAG	5.1
AGAACGAGGGCACGCTGAGTTGAAAGCAGAGTAG	2.29
CCATACGGGTCACTCCAGGTTATAGCATCGGAGT	4.11
CCGACTGGCGCAAAGGTTACCATACTCAGTACGA	0.854
GCTATTAGTTGAAAGGCCAACCGAATGATTCTCG	-0.0343
CGAACTAGGCCAGAACAGGACAGTGAAGGATGAT	-0.283
TCGAGTAGGTTACCAATGGGGCACTCAGCTTTCT	0.142
GGAACGAGGGCAACGTTGATAGCATCTGTCGACG	0.229
CCGACTGGGCCATCAGGTCATTGATATCAACGTT	1.63
CAAACTAGGTCACGAAGGGTCAAAGTCGAATGAC	6.99
CCGACTGGAGCAAGGTTACCATAACGCACAGCCA	0.139
ATATGTAGGTTAGCTGGGGTAATTCAGACTAGGC	0.945
TCTAGTTTGTCACGGAGGTCACACACGACGGGTA	4.63
ACAGACTGGTGATGAAGGTAACTCAGGCTATCAT	-0.35
CCTACTGGGCCAGGGTCATTGATCAGTCAAAGCA	3.14
CGAACGAGGGCAGGAGTTGATAGCAAATGCCGAT	-0.167
GCGTCTGGGGCAAAGCAGGTTACCATAAGGTTGG	0.117
ACTAGCAGGCCAAGGGTCACGCAAGATTAGTCCG	3.76
GGAAGGAGGGCAAGTTGATAGCAGAGTTTGATGG	0.934

Sequence	PBM binding z-score
TCTTGTAGATCAAAGGTTGAGAAAGCCGAAGCCT	0.408
CCTACTGGGACAAAGGTCATTGATTCCAATGCTC	4.67
ACAGACCGGTGAGTGAAGGTAACTCAGCTGGACG	-0.63
TCTAGTTGCTCAAAGGTCACACACTCGAAATGCG	4.77
TATACAGGGTCAAAGGCCAGAGTTCGAATGTCGA	5.34
TCATAAAGGTAAATGCTAGGTGAAAGTCCGATCT	0.918
ATCTAAAGGTCGACGAGGTGAGTATACACCGTTT	5.21
ACTAGCAGTCCAAGGGTCACTCAAGATTAGTCCG	2.86
TCGGGTAGGTTAGTCGGGGCATTCAGCCAACATA	2.88
GCTGCTAGGTCAGGTTGGTCAGCTATCGGGTACG	0.576
CCTACTGGGCCAAGGTCATTGAACAGTCAAAGCA	3.39
CGTCAAAGTTCAACTAAAGTAACGTAAAGCACGC	4.08
CCTGCTGGGTCAATGGTCAGCTAAAGCAGCTCGC	0.85
CCTAGTTGGTTAGGAGGTCACACACCGGATATGA	3.56
CCTACTCGGCCATTCAGAGGTCATTGATCATATG	4.06
ATCTCTCGGTAACAAGTTCAGTGAAAGAGAGGAC	1.62
GATACAGGGTCAGCTAGAGGCCAGAGCATGGAAA	3.04
GCTAGTTGGTCACTAAAAGGTCACACACCGGTCG	4.17
CCTAGCAGGCCAGGCTCACTCAAGCATTTCGCTT	-0.772
CGAACTAGGTCATCCAGGACGGTGAATACATTGA	3.72
